Most compounds without a hit are left out; they make up all but 3% or so of the library.
S16 F2sN tox: Cell viability qHTS assay in S16 Pmp22-F2sN cells. Potency, µM (titrated, usually from 57.5 µM), without a hit: at the top dose activity change, negative = cytotoxicity, most hits filed as cytotoxic. AID 1508642, 2021. S16 Pmp22-F2sN Schwann cells viability, CellTiter-Glo, 24 h. actives 0.48% (n = 43,000); note: nearly all actives have a fitted effect of over 65% in size
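Used to flag compounds lowering reporter output through toxicity, this quantitative HTS measures ATP-based CellTiter-Glo luminescence in S16 Pmp22-F2sN Schwann cells after 24 h compound exposure at 37C.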
p53null 39C tox: qHTS Screen for Compounds that Selectively Target Cancer Cells with p53 Mutations: Cytotoxicity of p53 Null Cells at the Nonpermissive Temperature; H1299 p53-null (neo) cells, 39C, ATPlite viability, 24 h; actives 0.97% (n = 55,000); Potency, µM (top dose mostly 46.1 µM), without a hit: at the highest dose activity, negative = cell killing, most hits filed as cytotoxic;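 note: 0% = DMSO only and -100% = full killing by 100 µM tamoxifen; nearly all actives have a fitted effect of over 50% in size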
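Temperature-shift cytotoxicity format: compound titrations on p53-null or A138V-expressing H1299 cells held 24 hr at 39C, cell ATP then measured, AC50 from Hill model.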
p53null 32C kill: qHTS Screen for Compounds that Selectively Target Cancer Cells with p53 Mutations: Cytotoxicity of p53 Null Cells at the Permissive Temperature. H1299-neo p53 null cells, ATP luminescence, 24 h, 32C. Potency, µM (highest dose often 46.1 µM), for the others: at the top dose activity change, negative = cytotoxicity, actives largely listed as cytotoxic. actives 0.62% (n = 55,000);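 note: 0% = DMSO only and -100% = full killing by 100 µM tamoxifen; nearly all actives have a fitted effect of over 55% in size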
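AC50 values derive from Hill modelling of qHTS concentration-response data (up to 46 uM) in H1299-neo cells. Cells were treated 24 h at 32C following overnight attachment at 37C; viability was read as cellular ATP.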
SKOV3 invasion: Primary qHTS assay for Inhibitors of ovarian cancer metastasis using an organotypic tumor microenvironment (TME) model | Potency, µM (titrated, usually from 45.8 µM), inactives show top-dose activity change, negative = inhibition, hits mostly inhibitors | AID 1963576, 2024 | actives 0.1% (n = 46,000) | SKOV3ip1-GFP adhesion/invasion on 3D omental model, fluorescence;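 note: plate controls were DMSO wells for no effect and tomatine positive control wells for full effect; nearly all actives have a fitted effect of over 65% in size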
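Primary human omental fibroblast/mesothelial 3D culture pre-formed 48 h. SKOV3ip1-GFP cells added with compounds (0.36-46 umol/L), incubated 2 h RT/16 h 37 C, fixed; GFP cells quantified at 488/509 nm.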
PMP22 txn prim: Cell-based coincidence reporter assay to measure PMP22 gene transcription in S16 Pmp22-F2sN cells - Primary screen; S16 Pmp22-F2sN Schwann cells (luciferase reporters placed in the Pmp22 gene), FLuc/NLuc coincidence luminescence, 24 h; Potency, µM (top dose mostly 57.5 µM), for the others: at the top dose activity change, negative = inhibition, hits mostly inhibitors; actives 2% (n = 43,000); active = clear falling dose curves in both reporters; inconclusive = both reporters move, but less clearly or upward; inactive = either reporter flat; the % is the NLuc reporter signal
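S16 Schwann cells carrying FLuc/NLuc coincidence reporter in the Pmp22 3' UTR treated with compound 24 h at 37C; FLuc then NLuc luminescence read sequentially by dual-luciferase reagents.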
mTORC1 inh: Acumen qHTS Assay for Inhibitors of the mTORC1 Signaling Pathway in MEF (Tsc2-/-, p53-/-) Cells: Sytravon. Potency, µM (series often up to 38.3 µM), inactives show at the top dose activity change, negative = inhibition, usual class: inhibitors. AID 493208, 2011. actives 0.78% (n = 44,000). Tsc2-/- p53-/- MEF, phospho-rpS6 immunofluorescence/PI, 24 h;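 note: plate controls were DMSO for no effect and rapamycin for full effect; nearly all actives have a fitted effect of over 50% in size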
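Cell-based qHTS: Tsc2-/- p53-/- MEF, 24 h cpd, 37 °C; fix/perm, anti-phospho-S6 Alexa-488 + PI; Acumen 488 nm scan; pS6/PI ratio, % positive cells; rapamycin 7.5 nM = inhibition ref; PI count = viability.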
Numbers without * were called inactive. Unless noted, calls come from the whole dose curve; as a rule, active = well fitted curve in the direction sought with a large enough effect; inconclusive = small, poorly fitted or top-dose-only effect, or another doubt; inactive = no such curve, though single readings can be large; an effect the other way counts as inactive or inconclusive. Unless noted, % is set by controls: 0 for no effect and ±100 for the full control effect; potency is the fitted concentration of half-maximal effect.

O=C(O)c1ccc2c(c1)nc(Nc1cccc(Cl)c1)c1ccncc12 was read as SKOV3 invasion -5%.
COc1cccc(C2CC(=O)Nc3cc4c(cc32)OCCO4)c1OC (stereo not given) was read as S16 F2sN tox -33%, p53null 39C tox 1%, p53null 32C kill 18%, SKOV3 invasion -10%, PMP22 txn prim 0% and mTORC1 inh 15µM*.
OCCC#Cc1nc(-c2ccc(F)cc2)c(-c2ccncc2)n1CCCc1ccccc1 was read as SKOV3 invasion -10%.
`CCn1c(=N)n(CCOc2ccc(Br)cc2)c2ccccc21` gave S16 F2sN tox inconclusive, p53null 39C tox 13%, p53null 32C kill -21%, SKOV3 invasion inconclusive, PMP22 txn prim inconclusive and mTORC1 inh 13µM*.
Screening CCc1ccccc1NS(=O)(=O)c1ccc2oc(=O)c3ncn(C)c3c2c1 returned p53null 39C tox 11%, p53null 32C kill -9%, SKOV3 invasion inactive and mTORC1 inh 1%.
Screening Cc1nc(N)ncc1-c1nc(N2CCOCC2)c2sc(C(C)(C)O)cc2n1 returned SKOV3 invasion -28%.
O=C(NCCSc1c(-c2ccc(Cl)cc2)[nH]c2ccccc12)c1ccc(S(=O)(=O)N2CCOCC2)cc1 was read as S16 F2sN tox inconclusive, p53null 39C tox 18%, p53null 32C kill 15%, SKOV3 invasion 5%, PMP22 txn prim -11% and mTORC1 inh -12%.
Cc1ccc2[nH]cc(C(c3ccccc3)c3ccc(Cl)s3)c2c1 (stereo not given) was read as S16 F2sN tox inconclusive, p53null 39C tox 25µM*, p53null 32C kill 20µM*, SKOV3 invasion -8%, PMP22 txn prim -30% and mTORC1 inh inconclusive.
Cc1ccccc1NS(=O)(=O)c1ccc2c(c1)NC(=O)CCS2 was read as S16 F2sN tox 2%, p53null 39C tox -14%, p53null 32C kill -5%, SKOV3 invasion inactive, PMP22 txn prim -13% and mTORC1 inh 4%.
For CCS(=O)(=O)c1oc(-c2ccc(F)cc2)nc1S(=O)(=O)c1ccccc1 the results were S16 F2sN tox 3.2µM*, p53null 39C tox 28%, p53null 32C kill inconclusive, SKOV3 invasion -8%, PMP22 txn prim 2.5µM* and mTORC1 inh 0.13µM*.
Screening CCCCc1c(C)nc2c(-c3ccc(Cl)cc3)c(C)[nH]n2c1=O returned S16 F2sN tox 5µM*, SKOV3 invasion inactive, PMP22 txn prim 11µM* and mTORC1 inh 10%.
`CN(c1ncccc1CNc1nc(Nc2ccc3c(c2)CC(=O)N3)ncc1C(F)(F)F)S(C)(=O)=O` gave SKOV3 invasion 24%.
